Bioassay records deposited in PubChem by National Center for Advancing Translational Sciences (NCATS).
A selection: hits, their analogues and other compounds. The true share with any hit is near 6.9%.
Vif-A3F inh: inhibitors of Vif-A3F interaction. HeLa A3F-eYFP + Vif (tagged APOBEC3F with the HIV-1 protein that degrades it), YFP fluorescence increase. Potency, µM (series often up to 46.1 µM). 390,000 compounds, 0.2% hits. AID 602313; note: nearly all actives have a fitted effect of over 65% in size
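HeLa cells stably expressing A3F-eYFP plus Vif, plated and incubated overnight at 37 deg C, then exposed to compounds overnight at 37 deg C. Blocked degradation read as raised yellow fluorescence (Ex 488/Em 500-530).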
Giardia killer: Giardia lamblia killing; Giardia lamblia trophozoite viability; activity change, % at 7.66 µM, hits read low; AID 540267; 340,000 compounds, 0.15% hits; in the data active = activity change below about -80%; inconclusive = between about -30% and that limit;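 note: parasites exposed to compound for two days anaerobically before the ATP read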
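Anaerobic 48 hrs incubation at 37 deg C of 100 trophozoites/well with test compounds; ATPLite 1-Step luminescence, 15-30 min RT, reports cellular ATP as viability.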
SW480 rereplic: induces DNA re-replication in SW480 colon adenocarcinoma cells. SW480 DNA re-replication, Hoechst DNA content imaging, 48 h. Potency, µM (highest dose often 46.1 µM), most hits filed as activators. 340,000 compounds, 1.8% hits; note: nearly all actives have a fitted effect of over 55% in size
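Treated cells incubate 48 hr (37 C, 5% CO2), are stained 40 min with Hoechst, and nuclear fluorescence is enumerated; a rise in nuclei with high DNA signal marks re-replication.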
IL-1B inflam inh: inhibitors of inflammasome signaling (IL-1 beta secretion). THP-1 LPS/ATP IL-1B secretion, AlphaLISA, 16 h; active compounds read low. activity change, % at 57.5 µM. 360,000 compounds, 4.7% hits; in the data active = activity change below about -50%; inconclusive = mostly about -30% to -49%
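THP-1 cells pretreated 1 hr with compounds (up to 57.5 uM final), then stimulated with LPS (250 ng/mL final) plus ATP (1.25 mM final); secreted IL-1B measured by AlphaLISA after 16 hr, decreased signal indicating inhibition.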
Vif-A3G inh: blocks the Vif interaction with human APOBEC3G; Q9HC16; HeLa A3G-eYFP + Vif (tagged APOBEC3G with the HIV-1 protein that degrades it), YFP fluorescence, overnight; Potency, µM (series often up to 46.1 µM), most hits filed as inhibitors; 410,000 compounds, 0.076% hits; note: nearly all actives have a fitted effect of over 60% in size
Target sequence (Q9HC16 whole entry, looked up): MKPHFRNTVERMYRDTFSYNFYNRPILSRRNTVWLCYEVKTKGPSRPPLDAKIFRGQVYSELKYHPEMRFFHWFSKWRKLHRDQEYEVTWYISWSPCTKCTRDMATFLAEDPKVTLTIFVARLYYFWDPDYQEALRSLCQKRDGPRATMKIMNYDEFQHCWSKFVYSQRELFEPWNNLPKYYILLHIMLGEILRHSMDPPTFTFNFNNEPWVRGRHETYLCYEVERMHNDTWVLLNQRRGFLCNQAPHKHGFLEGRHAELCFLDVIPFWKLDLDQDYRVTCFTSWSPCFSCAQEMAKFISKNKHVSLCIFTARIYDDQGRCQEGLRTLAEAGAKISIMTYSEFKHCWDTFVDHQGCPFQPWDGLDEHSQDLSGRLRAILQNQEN
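HeLa cells stably expressing Vif and C-terminally eYFP-tagged A3G, seeded overnight at 37 deg C, then exposed to compound by pintool overnight at 37 deg C. Rise in yellow fluorescence (Ex 488/Em 500-530, Acumen) marks blocked Vif-driven A3G degradation.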
MCF10A rereplic: induces DNA re-replication in MCF 10a normal breast cells; 350,000 compounds, 2.9% hits; Potency, µM (doses to about 46.1 µM), usual class: activators; MCF 10A DNA re-replication, Hoechst nuclear intensity, 48 h; note: nearly all actives have a fitted effect of over 50% in size
Numbers stand for hits; 0 = inactive; ? = inconclusive; - = not tested or not shown. Unless noted, calls come from the whole dose curve; as a rule, active = well fitted curve in the direction sought with a large enough effect; inconclusive = small, poorly fitted or top-dose-only effect, or another doubt; inactive = no such curve, though single readings can be large; an effect the other way counts as inactive or inconclusive.

SMILES | Vif-A3F inh | Giardia killer | SW480 rereplic | IL-1B inflam inh | Vif-A3G inh | MCF10A rereplic
NC(=O)C(c1ccc(F)cc1)c1ccc(C(=O)c2ccccc2)cc1 (centres undefined) | 0 | 0 | 0 | 0 | 0 | 0
Nc1c(C(=O)N2CCCC2)sc2nc3c(cc12)CCCCCC3 | 0 | 0 | 0 | 0 | 0 | 15µM
Cc1ccc(Cl)cc1N1CCN(CCCNC(=O)C2COc3ccccc3C2)CC1 (centres undefined) | 0 | - | - | - | 0 | -
Cc1ccccc1/C=C1\Sc2ccc(C(=O)N3CCN(c4ccccn4)CC3)cc2N(C)C1=O | 0 | 0 | 0 | 0 | 0 | 23µM
Cc1ccccc1OC1C(=O)N(Cc2ccc3c(c2)OCO3)C1c1sccc1C (centres undefined) | 0 | 0 | 0 | -60 | 0 | ?
CCN1CCN(c2ccc(NC(=O)c3ccc([N+](=O)[O-])o3)cc2Cl)CC1 | 0 | ? | 0 | -106.8 | 0 | 1.3µM
O=c1[nH]c(=O)c2cc([N+](=O)[O-])cc([N+](=O)[O-])c2[nH]1 | 0 | ? | ? | -74 | 0 | 0
COc1cc(C2Nc3cccc4cccc(c34)N2)ccc1OC(C)=O | 0 | 0 | 0 | 0 | 0 | 0
CCCc1c(-c2cccc(F)c2)ncn1CCc1ccccc1OC | - | - | - | -77.9 | - | -
COc1ccc(Nc2nc(NCc3cccs3)nc3ccsc23)cc1OC | - | - | - | -87 | ? | -
COCCN(CC1CCCN(C2Cc3ccccc3C2)C1)C(=O)CCC(N)=O (centres undefined) | 0 | 0 | 0 | -52 | 0 | ?
COc1ccc(N(Cc2nnc3n2CCCCC3)C(=O)Nc2ccc(Cl)cc2)cc1Cl | 0 | - | - | - | 0 | -
O=C(N/N=C/c1ccccn1)c1sc2ccccc2c1Cl | 0 | 0 | ? | 0 | 0 | ?
Cc1cc(C)n(-c2ccc(C(=O)Nc3ccc(C)c(S(=O)(=O)N4CCOCC4)c3)cc2)n1 | 0 | 0 | 0 | -88 | 0 | 0
C=CC[C@@H](CC(=O)N(CCO)Cc1ccccc1)C(=O)N[C@H](COC(=O)[C@@H](CC=C)Cc1ccc(F)cc1)Cc1ccccc1 | 0 | 0 | 0 | -64 | 0 | ?
O=c1c2ccccc2nc(/C=C/c2cccnc2)n1CCc1ccccc1 | 0 | 0 | 0 | -71 | 0 | 29µM
CC1CCN(c2oc(-c3ccco3)nc2S(=O)(=O)c2ccccc2)CC1 | 0 | 0 | 0 | -53 | 0 | 0
O=C(NC(=O)c1cccc(F)c1)OC[C@@H]1CCCN2CCCC[C@H]12 | 0 | 0 | 0 | 0 | 0 | 0
O=C(NCCc1nc2ccccc2n1Cc1c(F)cccc1Cl)c1ccco1 | 0 | - | - | - | 0 | -
O=C(NCc1cccnc1)/C(=C\c1ccc(-c2ccc(Cl)c(Cl)c2)o1)S(=O)(=O)c1ccccc1 | 0 | 0 | ? | -107 | 0 | 6.5µM
Cc1cccc(CN2CCc3c([nH]c4ccccc34)C2)c1 | 0 | 0 | 0 | ? | 0 | ?
CCCCC(=O)O[C@]1(C(=O)CO)[C@H](C)C[C@H]2[C@@H]3CCC4=CC(=O)C=C[C@]4(C)[C@@]3(F)[C@@H](O)C[C@@]21C | - | - | 0 | - | - | 0
CCN1CCN(c2nc(-c3ccccc3)nc3ccccc23)CC1 | 0 | 0 | ? | -64.6 | 0 | ?
O=C(CCS(=O)(=O)c1ccc(F)cc1)Nc1nnc(-c2ccc(F)cc2)o1 | 0 | 0 | ? | ? | 0 | ?
O=C(Cn1c2ccccc2c(=O)c2cc([N+](=O)[O-])ccc21)Nc1ccccc1Cl | 0 | ? | 16.4µM | 0 | 0 | ?
SMILES | Vif-A3F inh | Giardia killer | SW480 rereplic | IL-1B inflam inh | Vif-A3G inh | MCF10A rereplic
CCCCOc1ccc(CSCCN=C(N)N)cc1 | 0 | 0 | ? | -81 | 0 | ?
CCc1nnc(NC(=O)[C@@H]2CCCN2C(=O)c2cccs2)s1 | - | 0 | - | - | 0 | -
CCn1c2ccccc2c2cc(NC(=O)c3cccc([N+](=O)[O-])c3C)ccc21 | 0 | 0 | 10µM | 0 | 0 | 18µM
Cc1sc2nc(C)n(/N=C/N(C)C)c(=O)c2c1C | 0 | 0 | 14.6µM | 0 | 0 | 0
CCCCCc1c(-c2cccc(F)c2)ncn1CCc1ccccc1OC | - | - | - | 0 | - | -
CC1COc2ccccc2N1C(=O)c1ccc(Cl)cc1 (centres undefined) | 0 | 0 | 0 | 0 | 0 | 0
